# Results filed as inconclusive are left out. Where a call stands in place of a potency, no number is given. The source made the active and inactive calls. Unless noted, calls come from the whole dose curve; as a rule, active = well fitted cell-killing curve with a large enough effect; inconclusive = small, poorly fitted or top-dose-only effect; inactive = flat fitted curve, though single readings scatter.
# Experiment: Cell Viability - LYMP2-026 (AID 989); note: nearly all actives have a fitted effect of over 50% in size
# Conditions: LYMP2-026 lymphoblastoid cell viability, qHTS; series mostly up to 92.2 µM
# Procedure, shortened: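 Cytotoxicity read as ATP-dependent luminescence (CellTiter-Glo, 30 min room temperature) after 24 h compound treatment at 37 C. LYMP2-026 lymphoblastoid line seeded at 2500 cells/well; AC50 derived by standard Hill equation.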
row,Structure (SMILES),outcome
1,CCC(C)(C)C(=O)O,inactive
2,O=C(Cl)c1c(Cl)cccc1Cl,inactive
3,Cc1ccc(C)cc1,inactive
4,CCCC(Cl)CCCC(Cl)CCC(Cl)CCC(Cl)CCC(Cl)CCCC(Cl)CCC (configuration not stated),inactive
5,Cc1cc(C)cc(N)c1,inactive

# Experiment: Cell Viability - LYMP1-002 - Assay at 24 hr (AID 993)
# Conditions: LYMP1-002 lymphoblastoid cells viability; series mostly up to 92.2 µM
# Procedure, shortened: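 qHTS cytotoxicity at 24 h: CellTiter-Glo ATP luminescence in lymphoblastoid line LYMP1-002 incubated with compound at 37 °C. Concentration-response modeled with the Hill equation for AC50; tetraoctylammonium bromide served as positive control.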
row,Structure (SMILES),Potency
1,FC(F)(F)c1cccc(Cl)c1,inactive
2,Cc1cccc(C(=O)O)c1,inactive
3,CCN(Cc1ccccc1)c1ccccc1,inactive
4,CC(C)(O)CCC(C)(C)O,inactive
5,OCCO,inactive
6,CNC(=O)N(c1ccccc1)c1ccccc1,inactive
7,Nc1cccc(S(=O)(=O)O)c1,inactive
8,O=C(O)CCSSCCC(=O)O,inactive
9,c1ccsc1,inactive
10,C1COC1,inactive
11,C[C@@H]1CC2(OC3C[C@@]4(C)C5=CC[C@H]6C(C)(C)C(O[C@@H]7OC[C@@H](O)[C@H](O)[C@H]7O)CC[C@@]67C[C@@]57CC[C@]4(C)C31)OC(O)C1(C)OC21 (some centres not stated),inactive
12,c1ccc2c(c1)ccc1ncccc12,inactive
13,Cc1ccc2cccnc2c1,inactive
14,O=C(Cl)c1cccc([N+](=O)[O-])c1,inactive
15,Nc1ccc(Cl)cc1[N+](=O)[O-],inactive
16,CC(C)c1ccccc1,inactive
17,Cc1cccc(C)c1O,inactive
18,ClCCl,inactive
19,NC(=O)c1cccc([N+](=O)[O-])c1,inactive
20,O=[N+]([O-])c1cccc(C(F)(F)F)c1,inactive

row,Structure (SMILES),Potency
1,Nc1cccc([N+](=O)[O-])c1,inactive
2,CCOc1cc(OCC)c(C(C)=O)cc1OCC,inactive
3,COC(=O)CC#N,inactive
4,CC(=O)Nc1ccc(N)cc1,inactive
5,C1CCC2OC2C1 (configuration not stated),inactive
6,O=C1CCCCC1,inactive
7,OC1CCCC1,inactive
8,O=C1NC(=O)c2cc([N+](=O)[O-])ccc21,inactive
9,BrC(Br)C(Br)Br,inactive
10,CCCCC(=O)N(C)C,inactive
11,CCOc1ccc(NC(C)=O)cc1N,inactive
12,Cc1ccc(N(C)C)cc1,inactive
13,Nc1ccc(F)cc1F,inactive
14,Nc1cc(S(=O)(=O)O)ccc1O,inactive
15,CCC(C)(C)C(=O)O,inactive
16,O=C(Cl)c1c(Cl)cccc1Cl,inactive
17,Cc1ccc(C)cc1,inactive
18,CCCC(Cl)CCCC(Cl)CCC(Cl)CCC(Cl)CCC(Cl)CCCC(Cl)CCC (configuration not stated),inactive
19,Cc1cc(C)cc(N)c1,inactive

# Experiment: Cell Viability - LYMP1-002 - Assay at 40 hr (AID 994); note: nearly all actives have a fitted effect of over 60% in size
# Conditions: LYMP1-002 lymphoblastoid cell viability; series mostly up to 92.2 µM
# Procedure, shortened: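 Cytotoxicity was read as loss of cellular ATP (CellTiter-Glo luminescence) after 40 hr compound exposure at 37 C of 2500 LYMP1-002 lymphoblastoid cells per well. Concentration-response data were fitted with the standard Hill equation to give AC50.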
row,Structure (SMILES),Potency
1,FC(F)(F)c1cccc(Cl)c1,inactive
2,Cc1cccc(C(=O)O)c1,inactive
3,CCN(Cc1ccccc1)c1ccccc1,inactive
4,CC(C)(O)CCC(C)(C)O,inactive
5,OCCO,inactive
6,Nc1cccc(S(=O)(=O)O)c1,inactive
7,O=C(O)CCSSCCC(=O)O,inactive
8,c1ccsc1,inactive
9,C1COC1,inactive
10,c1ccc2c(c1)ccc1ncccc12,inactive
11,Cc1ccc2cccnc2c1,inactive
12,CC(C)c1ccccc1,inactive
13,Cc1cccc(C)c1O,inactive
14,ClCCl,inactive
15,NC(=O)c1cccc([N+](=O)[O-])c1,inactive
16,Nc1cccc([N+](=O)[O-])c1,inactive
17,CCOc1cc(OCC)c(C(C)=O)cc1OCC,inactive
18,CC(=O)Nc1ccc(N)cc1,inactive
19,C1CCC2OC2C1 (configuration not stated),inactive
20,O=C1CCCCC1,inactive
21,O=C1NC(=O)c2cc([N+](=O)[O-])ccc21,inactive
22,BrC(Br)C(Br)Br,inactive
23,CCOc1ccc(NC(C)=O)cc1N,inactive
24,Cc1ccc(N(C)C)cc1,inactive
25,Nc1ccc(F)cc1F,inactive
26,Nc1cc(S(=O)(=O)O)ccc1O,inactive
27,CCC(C)(C)C(=O)O,inactive
28,Cc1ccc(C)cc1,inactive
29,CCCC(Cl)CCCC(Cl)CCC(Cl)CCC(Cl)CCC(Cl)CCCC(Cl)CCC (configuration not stated),inactive

# Experiment: qHTS Assay for Identification of Small Molecule Inducers of Hypoxia Response (AID 2120; active = well fitted curve in the direction sought with a large enough effect in the signal ratio, with a control signal flat, not every such curve was filed as active; the % refers to the signal ratio)
# Conditions: hypoxia response reporter cells, beta-lactamase ratio readout; series mostly up to 104 µM
# Procedure, shortened: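 Reporter induction read as the CCF4 blue/green (460nm/530nm) emission ratio after 2.5 h dye loading at room temperature. ME-180 HRE-beta-lactamase cells received titrated compounds for 17 h at 37 degrees Celsius; AC50 values derived.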
row,Structure (SMILES),outcome
1,FC(F)(F)c1cccc(Cl)c1,inactive
2,Cc1cccc(C(=O)O)c1,inactive
3,CCN(Cc1ccccc1)c1ccccc1,inactive
4,CC(C)(O)CCC(C)(C)O,inactive
5,OCCO,inactive
6,CNC(=O)N(c1ccccc1)c1ccccc1,inactive
7,Nc1cccc(S(=O)(=O)O)c1,inactive
8,O=C(O)CCSSCCC(=O)O,inactive
9,c1ccsc1,inactive
10,C1COC1,inactive
11,C[C@@H]1CC2(OC3C[C@@]4(C)C5=CC[C@H]6C(C)(C)C(O[C@@H]7OC[C@@H](O)[C@H](O)[C@H]7O)CC[C@@]67C[C@@]57CC[C@]4(C)C31)OC(O)C1(C)OC21 (some centres not stated),inactive
12,c1ccc2c(c1)ccc1ncccc12,inactive
13,Cc1ccc2cccnc2c1,inactive
14,O=C(Cl)c1cccc([N+](=O)[O-])c1,inactive
15,Nc1ccc(Cl)cc1[N+](=O)[O-],inactive
16,CC(C)c1ccccc1,inactive
17,Cc1cccc(C)c1O,inactive
18,ClCCl,inactive
19,NC(=O)c1cccc([N+](=O)[O-])c1,inactive
20,O=[N+]([O-])c1cccc(C(F)(F)F)c1,inactive

row,Structure (SMILES),outcome
1,Nc1cccc([N+](=O)[O-])c1,inactive
2,CCOc1cc(OCC)c(C(C)=O)cc1OCC,inactive
3,COC(=O)CC#N,inactive
4,CC(=O)Nc1ccc(N)cc1,inactive
5,C1CCC2OC2C1 (configuration not stated),inactive
6,O=C1CCCCC1,inactive
7,OC1CCCC1,inactive
8,O=C1NC(=O)c2cc([N+](=O)[O-])ccc21,inactive
9,BrC(Br)C(Br)Br,inactive
10,CCCCC(=O)N(C)C,inactive
11,CCOc1ccc(NC(C)=O)cc1N,inactive
12,Cc1ccc(N(C)C)cc1,inactive
13,Nc1ccc(F)cc1F,inactive
14,Nc1cc(S(=O)(=O)O)ccc1O,inactive
15,CCC(C)(C)C(=O)O,inactive
16,O=C(Cl)c1c(Cl)cccc1Cl,inactive
17,Cc1ccc(C)cc1,inactive
18,CCCC(Cl)CCCC(Cl)CCC(Cl)CCC(Cl)CCC(Cl)CCCC(Cl)CCC (configuration not stated),inactive
19,Cc1cc(C)cc(N)c1,inactive
